# Values without a mark were called inactive. Inconclusive results are not listed. Entries that show only a call come without a potency. The source made the active and inactive calls. Unless noted, calls come from the whole dose curve; as a rule, active = well fitted curve in the direction sought with a large enough effect in the repeat runs; inconclusive = weak or mixed curves; inactive = no such curve, though single readings can be large; an effect the other way counts as inactive or inconclusive.
# Key:
# [1] = biological target: Androgen receptor (Homo sapiens) (UniProt P10275); test: qHTS assay to identify small molecule antagonists of the androgen receptor (AR) signaling pathway using the MDA cell line in the presence of 0.5 nM R1881 (AID 1259243); note: nearly all actives have a fitted effect of over 50% in size; note: potency is the fitted concentration of half-maximal effect
# Androgen receptor (Homo sapiens), sequence (P10275 whole entry, looked up): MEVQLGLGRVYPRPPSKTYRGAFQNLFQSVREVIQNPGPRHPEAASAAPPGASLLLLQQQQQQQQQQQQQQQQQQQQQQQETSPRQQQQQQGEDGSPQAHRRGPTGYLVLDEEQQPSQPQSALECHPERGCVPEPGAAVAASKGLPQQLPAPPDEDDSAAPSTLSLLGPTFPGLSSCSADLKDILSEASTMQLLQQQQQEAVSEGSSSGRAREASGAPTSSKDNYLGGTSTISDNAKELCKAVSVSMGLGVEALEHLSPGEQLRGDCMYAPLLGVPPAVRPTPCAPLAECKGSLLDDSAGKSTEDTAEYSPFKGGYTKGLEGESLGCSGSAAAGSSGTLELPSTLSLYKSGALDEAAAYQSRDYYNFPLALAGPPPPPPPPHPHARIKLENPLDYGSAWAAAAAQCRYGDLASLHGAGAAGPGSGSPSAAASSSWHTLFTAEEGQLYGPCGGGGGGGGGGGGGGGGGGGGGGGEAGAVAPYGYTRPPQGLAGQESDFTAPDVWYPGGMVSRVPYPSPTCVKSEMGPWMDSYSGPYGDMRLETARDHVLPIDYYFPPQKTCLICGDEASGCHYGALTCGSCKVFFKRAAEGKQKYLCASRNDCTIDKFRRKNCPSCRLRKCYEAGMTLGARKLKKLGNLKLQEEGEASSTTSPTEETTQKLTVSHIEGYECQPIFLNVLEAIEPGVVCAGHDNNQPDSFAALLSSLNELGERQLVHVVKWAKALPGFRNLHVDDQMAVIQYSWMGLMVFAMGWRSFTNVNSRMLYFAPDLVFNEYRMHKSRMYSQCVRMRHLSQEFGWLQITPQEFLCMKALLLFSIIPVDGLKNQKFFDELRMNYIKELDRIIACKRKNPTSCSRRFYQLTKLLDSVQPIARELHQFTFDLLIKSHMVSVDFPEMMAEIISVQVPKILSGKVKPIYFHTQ
# In short: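 Luminescence from an AR/GR-responsive MMTV-luciferase construct in MDA-kb2 breast carcinoma cells, read 30 min after ONE-Glo, following 16 hr co-treatment with compounds and 0.5 nM R1881.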
# [2] = biological target: Estrogen receptor (Homo sapiens) (UniProt P03372); test: qHTS assay to identify small molecule antagonists of the estrogen receptor alpha (ER-alpha) signaling pathway using the BG1 cell line in the presence of 0.1 nM 17-beta-estradiol (AID 1259244); note: nearly all actives have a fitted effect of over 50% in size; note: potency is the fitted concentration of half-maximal effect
# Estrogen receptor (Homo sapiens), sequence (P03372 whole entry, looked up): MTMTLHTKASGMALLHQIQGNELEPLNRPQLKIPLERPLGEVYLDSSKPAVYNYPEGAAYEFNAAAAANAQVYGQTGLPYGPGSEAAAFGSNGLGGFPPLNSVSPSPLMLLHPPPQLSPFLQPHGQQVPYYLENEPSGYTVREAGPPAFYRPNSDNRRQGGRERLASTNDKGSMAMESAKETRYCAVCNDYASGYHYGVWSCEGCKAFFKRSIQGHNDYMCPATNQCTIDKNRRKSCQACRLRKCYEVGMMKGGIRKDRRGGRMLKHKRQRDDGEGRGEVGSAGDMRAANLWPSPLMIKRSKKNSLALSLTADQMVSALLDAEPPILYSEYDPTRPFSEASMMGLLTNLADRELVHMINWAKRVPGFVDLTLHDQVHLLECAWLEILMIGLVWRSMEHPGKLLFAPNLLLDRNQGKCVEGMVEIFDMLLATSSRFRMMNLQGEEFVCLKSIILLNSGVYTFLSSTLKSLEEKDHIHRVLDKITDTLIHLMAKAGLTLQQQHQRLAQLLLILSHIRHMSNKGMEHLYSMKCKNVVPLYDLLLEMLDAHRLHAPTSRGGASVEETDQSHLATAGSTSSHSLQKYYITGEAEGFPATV
# In short: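 Luciferase signal from VM7Luc4E2 ERE-reporter cells, co-dosed with test compound and 0.1 nM final 17beta-estradiol for 22 h, read with ONE-Glo.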
# [3] = qHTS assay to identify small molecule HDAC inhibitors (AID 1259364);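 note: wild-type HCT-116 cells with endogenous class I/II HDAC activity; top concentration of the series differs between compounds; nearly all actives have a fitted effect of over 45% in size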
# In short: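 HCT-116 wt cells, 1,500/well, overnight attach. Compounds (DMSO) 2 h, 37 °C. HDAC-Glo I/II, 30 min RT. Luminescence.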
# [4] = qHTS assay to identify small molecule HDAC inhibitors - cell viability counter screen (AID 1259365); note: series mostly up to about 92 µM; nearly all actives have a fitted effect of over 50% in size
# In short: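 HCT-116 wild-type, overnight attachment; 2hr drug exposure, 37C; CellTiter-Glo luminescent ATP readout after 30min RT.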
# [5] = qHTS assay to identify small molecule agonists of the sonic hedgehog signaling (Shh) pathway - cell viability counter screen (AID 1259366); note: nearly all actives have a fitted effect of over 50% in size; note: potency is the fitted concentration of half-maximal effect
# In short: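 Compounds in DMSO were pin-transferred onto 3T3 Gli1-Luc cells that had settled 4hr; plates then stood 24hr at 37C and 5% CO2. One hour before the end, CellTiter-Fluor was added and fluorescence recorded.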
# [6] = qHTS assay to identify small molecule antagonists of the sonic hedgehog signaling (Shh) pathway - cell viability counter screen (AID 1259367); note: nearly all actives have a fitted effect of over 55% in size
# In short: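 CellTiter-Fluor signal in conditioned medium-stimulated 3T3 Gli1-Luc cells, 23 hr compound exposure, 37C.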
# [7] = qHTS assay to identify small molecule agonists of the sonic hedgehog signaling (Shh) pathway (AID 1259368; calls by dose curve;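 note: NIH/3T3-derived 3T3Gli1-Luc cells carrying a stable Gli1-driven firefly luciferase reporter; series mostly up to about 92 µM; nearly all actives have a fitted effect of over 15% in size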)
# In short: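 Following a 24 hr incubation with DMSO-dissolved compounds at 37 C, 5% CO2, Gli1-Luc NIH/3T3-derived cells received luciferase reagent for 30 min at room temperature prior to luminescence measurement.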
# [8] = qHTS assay to identify small molecule antagonists of the sonic hedgehog signaling (Shh) pathway (AID 1259369; calls by dose curve; note: nearly all actives have a fitted effect of over 45% in size; note: potency is the fitted concentration of half-maximal effect)
# In short: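 Read-out is luminescence from a firefly luciferase gene controlled by the Gli1 response element, in 3T3Gli1-Luc cells pre-incubated 4hr then exposed to compounds and conditioned medium for 24hr.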
# [9] = qHTS assay to identify small molecule phospholipidosis (PLD) inducers (AID 1259344; active = well fitted curve in the direction sought with a large enough effect; an effect the other way counts as inactive or inconclusive)
# In short: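 Accumulated phospholipid, stained red by LipidTOX during 24 h compound treatment of HepG2 cells at 37 C, is quantified from images as pit number and intensity, normalised per cell using Hoechst-stained nuclei.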
# [10] = biological target: Estrogen receptor beta (Homo sapiens) (UniProt Q92731); test: qHTS assay to identify small molecule agonists of the estrogen receptor beta (ER-beta) signaling pathway (AID 1259377; active = well fitted activation curve with a large enough effect in the signal ratio in the repeat runs, not every such curve was filed as active; the % refers to the signal ratio)
# Estrogen receptor beta (Homo sapiens), sequence (Q92731 whole entry, looked up): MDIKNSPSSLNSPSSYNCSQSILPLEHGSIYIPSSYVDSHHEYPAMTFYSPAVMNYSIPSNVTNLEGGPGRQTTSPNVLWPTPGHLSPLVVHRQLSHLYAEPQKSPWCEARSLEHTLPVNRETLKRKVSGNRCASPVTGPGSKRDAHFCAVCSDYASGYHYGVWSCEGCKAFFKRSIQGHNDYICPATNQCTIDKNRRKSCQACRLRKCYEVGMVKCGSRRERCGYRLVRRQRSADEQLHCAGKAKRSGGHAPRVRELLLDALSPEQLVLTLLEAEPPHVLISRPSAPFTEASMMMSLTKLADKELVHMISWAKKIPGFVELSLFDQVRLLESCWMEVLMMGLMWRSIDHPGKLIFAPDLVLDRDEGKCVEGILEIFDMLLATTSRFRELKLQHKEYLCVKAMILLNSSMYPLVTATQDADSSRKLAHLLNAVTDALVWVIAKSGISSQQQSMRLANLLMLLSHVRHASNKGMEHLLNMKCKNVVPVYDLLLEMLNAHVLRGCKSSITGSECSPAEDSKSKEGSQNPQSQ
# In short: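 qHTS in ER-beta-UAS-bla HEK293T cells: 6 hr settling, then 16 hr compound at 37C, then LiveBLAzer substrate 2 h at RT before fluorescence reading.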
compound,measurement,setting,value
CCCC(C)CCC(C)=O (configuration not stated),Potency,[1],inactive
same,Potency,[2],inactive
same,Potency,[3],inactive
same,Potency,[4],inactive
same,Potency,[5],inactive
same,Potency,[6],inactive
same,Potency,[7],inactive
same,Potency,[8],inactive
NC(=O)C(=O)N/N=C/c1ccc([N+](=O)[O-])o1,Potency,[1],inactive
same,Potency,[2],inactive
same,Potency,[9],inactive
same,Potency,[3],inactive
same,Potency,[4],inactive
same,Potency,[5],inactive
same,Potency,[6],inactive
same,Potency,[7],inactive
same,Potency,[10],inactive
CC(=O)OC1CCCCC1,Potency,[1],inactive
same,Potency,[2],inactive
same,Potency,[3],inactive
same,Potency,[4],inactive
same,Potency,[5],inactive
same,Potency,[6],inactive
same,Potency,[7],inactive
same,Potency,[8],inactive
CCCCCCCCC(C)=O,Potency,[1],inactive
same,Potency,[2],inactive
same,Potency,[3],inactive
same,Potency,[4],inactive
same,Potency,[5],inactive
same,Potency,[6],inactive
same,Potency,[7],inactive
same,Potency,[8],inactive
CCC(C)c1ccccc1 (configuration not stated),Potency,[1],inactive
same,Potency,[2],inactive
same,Potency,[3],inactive
same,Potency,[4],inactive
same,Potency,[5],inactive
same,Potency,[6],inactive
same,Potency,[7],inactive
same,Potency,[8],inactive
Cc1cccc(N(C)C)c1,Potency,[1],inactive
same,Potency,[2],inactive
same,Potency,[3],inactive
same,Potency,[4],inactive
same,Potency,[5],inactive
same,Potency,[6],inactive
same,Potency,[7],inactive
same,Potency,[8],inactive
C/C=C/CO,Potency,[1],inactive
same,Potency,[2],inactive
same,Potency,[3],inactive
same,Potency,[4],inactive
same,Potency,[5],inactive
same,Potency,[6],inactive
same,Potency,[7],inactive
same,Potency,[8],inactive
O=C1NCCN1CCN1CCC(c2cn(-c3ccc(F)cc3)c3ccc(Cl)cc23)CC1,Potency,[1],11.9 µM (active)
same,Potency,[2],8.41 µM (active)
same,Potency,[9],inactive
same,Potency,[3],inactive
same,Potency,[4],inactive
same,Potency,[5],18.8 µM (active)
same,Potency,[7],inactive
same,Potency,[8],13.3 µM (active)
O=S(=O)(O)c1cc(S(=O)(=O)O)c2ccc3c(S(=O)(=O)O)cc(S(=O)(=O)O)c4ccc1c2c43,"activity, negative = inhibition",[1],1.23% [at 19 µM]
same,"activity change, negative = inhibition",[2],0.118% [at 19 µM]
same,"activity change, negative = inhibition",[3],4.2% [at 19 µM]
same,"activity change, negative = cytotoxicity",[4],1.04% [at 19 µM]
same,"viability change, negative = cytotoxic",[5],1.66% [at 19 µM]
same,"viability change, negative = cytotoxic",[6],0.116% [at 19 µM]
same,activity change,[7],"-2.01% [at 18.9 µM, active compounds read high]"
same,"activity change, negative = inhibition",[8],2.19% [at 19 µM]
same,activation,[10],-3.15% [at 19 µM]
OCCCCl,Potency,[1],inactive
same,Potency,[2],inactive
same,Potency,[3],inactive
same,Potency,[4],inactive
same,Potency,[5],inactive
same,Potency,[6],inactive
same,Potency,[7],inactive
same,Potency,[8],inactive
Clc1ccc(C(Cn2ccnc2)OCc2c(Cl)cccc2Cl)c(Cl)c1 (configuration not stated),Potency,[1],8.41 µM (active)
same,Potency,[2],inactive
same,Potency,[9],inactive
same,Potency,[3],inactive
same,Potency,[4],inactive
same,Potency,[6],inactive
same,Potency,[7],inactive
CO[Si](CCC1CCC2OC2C1)(OC)OC (configuration not stated),Potency,[1],inactive
same,Potency,[2],inactive
same,Potency,[3],inactive
same,Potency,[4],inactive
same,Potency,[5],inactive
same,Potency,[6],inactive
same,Potency,[7],inactive
same,Potency,[8],inactive

# From PubChem BioAssay (Tox21)
